High-throughput results deposited in PubChem BioAssay by National Center for Advancing Translational Sciences (NCATS).
Rows were chosen to be rich in hits. Some 15% of all compounds tested hit in one or more screens of this group.
VP16 counter = counter-screen for ROR gamma inhibitors: Gal4-VP16 reporter | Potency, µM (doses to about 53.6 µM), inactives show at the top dose activity, negative = inhibition, hits mostly inhibitors | AID 2546 | 310,000 tested, 3.5% active | Drosophila S2 Gal4-VP16 UAS-luciferase, luminescence, 20 h;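 also: Gal4-VP16 expression switched on by copper sulfate through the metallothionein promoter; nearly all actives have a fitted effect of over 50% in size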
ELG1 DNA repair = ELG1-dependent DNA repair inhibition; 330,000 tested, 2.3% active; HEK293T ELG1-luciferase reporter, luminescence, 16 h; DNA damage induced by 5-fluorouridine; Potency, µM (highest dose often 46.1 µM), without a hit: at the top dose activity change, negative = inhibition, actives largely listed as inhibitors; also: nearly all actives have a fitted effect of over 55% in size
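Overnight (16 hr) co-exposure of 2,000 cells/well to 5-fluorouridine and compound at 37 °C preceded detection. Luciferase was quantified via ONE-Glo luminescence; loss of signal denotes inhibition.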
TDP1 cell noCPT = qHTS for Inhibitors of human tyrosyl-DNA phosphodiesterase 1 (TDP1): qHTS in cells in absence of CPT. 420,000 tested, 15% active. DT40 Tdp1-/- hTDP1 cells, no CPT, ATP luminescence, 48 h. Potency, µM (titrated, usually from 46.2 µM), for inactives: at the top dose activity change, negative = growth inhibition, hits mostly inhibitors. AID 686978, 2013; also: nearly all actives have a fitted effect of over 55% in size
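Growth kinetics read by CellTiter-Glo luminescence after ≥48 hr at 37 °C. Cells: DT40 Tdp1-/- stably carrying human TDP1, 400 per well, compound exposure in the absence of CPT (DMSO vehicle).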
TDP1 cell CPT = growth inhibition of DT40 Tdp1-/-;hTDP1 cells with camptothecin (screen for TDP1 inhibitors) | chicken DT40 Tdp1-/-;hTDP1 cells + 20 nM CPT, ATP luminescence, 48 h | Potency, µM (highest dose often 46.2 µM), for inactives: top-dose activity change, negative = growth inhibition, hits mostly inhibitors | AID 686979 | 420,000 tested, 12% active; also: nearly all actives have a fitted effect of over 55% in size
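Chicken DT40 Tdp1-/- cells complemented with human TDP1, 400 cells/well, exposed to compounds plus 20 nM camptothecin for at least 48 h at 37 C; viability read as ATP content by CellTiter-Glo luminescence.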
ALOX12 inh = inhibitors of human 12S-lipoxygenase ALOX12; P18054; purified 12hLO, xylenol orange hydroperoxide absorbance; Potency, µM (top dose mostly 108 µM), for inactives: top-dose activity change, negative = inhibition, most hits filed as inhibitors; 580,000 tested, 1.1% active
Target sequence (P18054 whole entry, looked up): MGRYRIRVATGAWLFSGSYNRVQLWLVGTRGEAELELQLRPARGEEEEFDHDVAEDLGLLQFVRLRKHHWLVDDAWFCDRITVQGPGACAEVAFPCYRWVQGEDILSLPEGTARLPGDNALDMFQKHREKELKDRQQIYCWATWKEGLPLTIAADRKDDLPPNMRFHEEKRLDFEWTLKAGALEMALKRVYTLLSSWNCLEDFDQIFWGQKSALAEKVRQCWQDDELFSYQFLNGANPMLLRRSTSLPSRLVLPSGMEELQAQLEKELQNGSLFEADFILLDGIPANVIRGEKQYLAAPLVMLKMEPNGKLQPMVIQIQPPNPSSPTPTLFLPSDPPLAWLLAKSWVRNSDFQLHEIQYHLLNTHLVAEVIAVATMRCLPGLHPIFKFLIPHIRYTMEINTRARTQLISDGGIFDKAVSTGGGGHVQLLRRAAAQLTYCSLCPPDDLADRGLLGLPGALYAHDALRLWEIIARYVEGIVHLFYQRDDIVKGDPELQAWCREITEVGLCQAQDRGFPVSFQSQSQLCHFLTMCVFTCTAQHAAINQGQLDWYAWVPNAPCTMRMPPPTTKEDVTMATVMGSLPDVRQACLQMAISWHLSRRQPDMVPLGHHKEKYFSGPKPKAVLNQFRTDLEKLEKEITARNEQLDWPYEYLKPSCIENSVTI
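Purified human 12hLO (150 nM final) in 25 mM Hepes, 0.01% Triton X-100, pH 7.0 was preincubated 15 min at room temperature with compound. Then 40 uM arachidonic acid was added, 30 min. Hydroperoxide was read by Fe-XO absorbance ratio 573/405 nm.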
RORgamma inh = ROR gamma (mouse) transcription inhibition. AID 2551. Potency, µM (highest dose often 53.6 µM), for the others: top-dose activity change, negative = inhibition, usual class: inhibitors. 310,000 tested, 5.4% active. P51450. Drosophila S2 Gal4-RORgamma UAS-luciferase reporter, 20 h; also: nearly all actives have a fitted effect of over 60% in size
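Stable Schneider cell line, Gal4 DNA-binding domain fused to ROR gamma, UAS-luciferase. Cmpd 1 hr RT → CuSO4 700 uM final → 20 hr RT → luciferase reagent 10 min → luminescence.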
* hit, by the source's call; u = inconclusive; x = no result shown; [ ] = another dose, or the depositor's remark. Calls follow the shape of the dose curve; as a rule, active = well fitted curve in the direction sought with a large enough effect; inconclusive = small, poorly fitted or top-dose-only effect, or another doubt; inactive = no such curve, though single readings can be large; an effect the other way counts as inactive or inconclusive. % is scaled to controls: 0 for no effect and ±100 for the full control effect; potency is read from the fitted curve at half-maximal effect.

SMILES | VP16 counter | ELG1 DNA repair | TDP1 cell noCPT | TDP1 cell CPT | ALOX12 inh | RORgamma inh
CSc1nc2nc3c(c(=O)n2[nH]1)CN(Cc1ccccc1)CC3 | -4% | -3% | u | 26µM* | 34% | 40%
CCc1c(C)sc(NC(=S)NC(C)C2CCCO2)c1C(=O)OC (centres undefined) | 10µM* | u | u | -7% | 1% | 16µM*
Cc1ccc(CNC(=O)C2CCCN(c3ncnc4c3nc3n4CCCCC3)C2)cc1 (centres undefined) | -1% | -19% | 9.2µM* | u | 12% | 2%
COc1ccc(NC(=O)c2sc3ncn(CC(=O)N4CCN(c5ccccn5)CC4)c(=O)c3c2C)c(OC)c1 | -3% | u | 8% | 0% | 2% | -14%
CCN(CC)CCSc1nnc2c3cc(C)ccc3n(Cc3ccccc3)c2n1 | -6% | -7% | 21µM* | u | 0% | -18%
COc1ccc(CC2S/C(=N/N=C/c3ccccc3O)NC2=O)cc1 (centres undefined) | u | u | 0.92µM* | 3.3µM* | 14% | 5.6µM*
COc1ccc(C)cc1NC(=O)CNC(=O)CNc1ccccc1Cl | x | x | x | x | 3% | x
Cc1nc(SCc2nc3ccccc3[nH]2)c2oc3ccc(Br)cc3c2n1 | x | u | x | x | 10% | x
O=C(O)c1ccc(/C=C/C(=O)c2cccs2)cc1 | x | x | x | x | -1% | x
CCOc1cc(C#N)c(NC(=O)c2ccccc2)cc1OCC | x | x | x | x | -13% | x
O=C(CN(CC(=O)Nc1ccc(Br)cc1)CC(=O)Nc1ccc(Br)cc1)Nc1ccc(Br)cc1 | x | x | x | x | 11µM* | x
CCOC(=O)c1cc(-c2ccc(F)cc2)n(CC(=O)NC2CCCCCC2)c1C | x | x | 15µM* | 16µM* | -19% | x
CC(=O)c1ccc(N2CCN(S(=O)(=O)c3ccc4c(c3)CC(=O)N4)CC2)cc1 | -13% | 7% | -25% | -19% | 22% | 11%
CSc1ccc(Cl)c(C(=O)NCc2ccco2)c1 | -1% | 11% | u | 16µM* | 0% | 7%
COc1ccc(CCNC(=O)CSc2cn(CCNC(=O)c3ccc(OC)c(OC)c3)c3ccccc23)cc1OC | x | x | 23µM* | u | 0% | x
Cc1ccc(-c2ccc(/C=C(\C#N)c3ccccc3)o2)cc1 | x | x | x | x | 3% | x
CC(C)CN1C[C@@H](NC(=O)c2cccnc2)C[C@H]1CO | x | x | x | x | 7% | x
CCOC(=O)CC1(NC(=O)N2CCCC2c2cccs2)CCCCC1 (centres undefined) | x | x | x | x | 11% | x
CCc1cccc(CC)c1NC(=O)CSc1nc(CN(C)C)nc2ccccc12 | x | x | x | x | 1% | x
Cc1ccc(C(=O)O/N=C(\N)c2ccccc2)c(Cl)c1 | 8.9µM* | u | u | -5% | -13% | 4.5µM*
COC(=O)c1cc(C)sc1NC(=O)CN1CCN(C(=O)C2CCCO2)CC1 (centres undefined) | u | u | -15% | 6% | 1% | 10µM*
O=C(O)c1cc(O)c2c(c1)[C@H]([C@H]1c3cc(C(=O)O)cc(O)c3C(=O)c3c(O[C@@H]4O[C@H](CO)[C@@H](O)[C@H](O)[C@H]4O)cccc31)c1cccc(OC3O[C@H](CO)[C@@H](O)[C@H](O)[C@H]3O)c1C2=O (some centres undefined) | x | u | 15µM* | 15µM* | u | x
COc1ccc(-c2noc(CN(C(=O)c3c(-c4ccccc4Cl)noc3C)C(C)C)n2)cc1 | 1% | u | 23µM* | 16µM* | 10% | 18%
COC(=O)[C@]1(CC(C)C)N[C@H](c2ccc(-c3cccc(Cl)c3)cc2)[C@@H]2C(=O)N(C)C(=O)[C@@H]21 | x | -13% | 26µM* | 13µM* | u | x
CCCCN(C)CCNC(=O)C1CCN(c2nc3ccc(CC)cc3s2)CC1 | x | x | 23µM* | 21µM* | -17% | x
SMILES | VP16 counter | ELG1 DNA repair | TDP1 cell noCPT | TDP1 cell CPT | ALOX12 inh | RORgamma inh
Cc1ccc(-n2ncc(C(=O)NC3CCCCC3)c2C2CCN(C(=O)OC(C)(C)C)CC2)cc1 | x | x | 23µM* | u | -3% | x
Cc1cccc(OCc2n[nH]c(=S)n2Cc2ccccc2)c1 | u | -1% | -27% | 1% | u | 2µM*
C=CC1=C2C=C(C3CC3)N(CCCN(CC)CC)C=C2C(=O)C(C)(OC(=O)c2ccco2)C1=O (centres undefined) | x | x | 0% | -25% | u | x
CN(CCOc1ccc(Cl)cc1)C(=O)c1cccc(S(=O)(=O)N2CCN(Cc3ccccc3)CC2)c1 | x | x | 21µM* | 15µM* | 0% | x
Cc1sc2ncn(CC(=O)N3CCN(c4ccc(Cl)cc4)CC3)c(=O)c2c1S(=O)(=O)N1CCN(c2ncccn2)CC1 | x | x | u | 12µM* | -11% | x
COc1ccccc1NC(=O)Cc1nnc(SCC(=O)NC2CCCCC2C)n1C (centres undefined) | 2% | -1% | 2% | 5% | -24% | 8%
Cc1ccc(NC(=O)CCC(=O)N/N=C/c2cccnc2)cc1 | -3% | -2% | u | -16% | 0% | 0%
Cc1nnc2c3ccccc3nc(N3CCN(c4cccc(Cl)c4)CC3)n12 | x | x | 12µM* | 13µM* | -28% | x
Cc1ccc(CSC2=CS(=O)(=O)c3ccccc3N2)cc1 | 4% | -6% | u | u | 25% | 29%
C[C@@H](C(=O)NCc1ccc(S(C)(=O)=O)cc1)[C@@H]1C[C@@]1(C)[C@@H](NC(=O)OCc1ccccc1)c1ccccc1 | -3% | u | 15µM* | 21µM* | -5% | 32%
C=CCn1c(SCC(=O)NCC2CCCO2)nc2scc(-c3ccccc3)c2c1=O (centres undefined) | -3% | -21% | u | 26µM* | 0% | 17%
CCCCC(=O)OC1CCC2C3CCc4cc(O)ccc4C3CCC12C (centres undefined) | x | x | 18µM* | u | u | x
CC1(C)C(O)=C(c2nc3ccccc3[nH]2)C(=N)N1c1ccccc1 | 11µM* | 2% | u | u | 0% | 1.8µM*
Cc1oc(-c2ccccc2)nc1C12CC3CC(CC(C3)C1)C2 | x | x | x | x | -19% | x
O=C(Nc1nnc(-c2ccc(F)cc2)o1)c1cccc([N+](=O)[O-])c1 | 0.79µM* | u | 3.3µM* | 3.7µM* | -9% | 0.4µM*
O=C(N/N=C/c1ccc(Br)cc1)c1ccccc1-n1cccc1 | 4% | -16% | 16µM* | u | -18% | -20%
Cc1c(NC(=O)c2ccc([N+](=O)[O-])o2)cccc1-c1nc2ncccc2o1 | u | u | u | 18µM* | -1% | u
COc1ccc(CNC(=O)CSc2nc3ccccc3nc2N2CCCC2)cc1 | x | x | x | x | 38% | x
O=C(CSc1ncnc2nc[nH]c12)c1ccc([N+](=O)[O-])cc1 | 1% | u | -23% | -15% | -18% | 26%
O=C(NCC1CCN(Cc2ccc(F)cc2)CC1)C1CCCN(c2ncnc3c2nc2n3CCCCC2)C1 (centres undefined) | -5% | -19% | u | u | 9% | 9%
CNC(=O)[C@H]1C[C@H](Oc2ccccc2)CN1Cc1ccc(OC(C)C)cc1 | x | x | x | x | 9% | x
